# In PubChem BioAssay AID2147 (National Center for Advancing Translational Sciences (NCATS), 2009):
# “And” between values parts separate entries of the source, which are not always exact repeats. Equal entries are not always repeated. Out of some 230,000 compounds screened, about 3,600 (1.6%) were called active. Not shown: some 15% with an inconclusive outcome. This is one part of a sample in which actives are shown more often than they occur. Values without a mark were called inactive. Calls come from the whole dose curve; as a rule, active = well fitted inhibition curve with a large enough effect (not every such curve was filed as active); inconclusive = small, poorly fitted or top-dose-only effect, or another doubt; inactive = no such curve, though single readings can be large or run the other way.
# Target: Lysine-specific demethylase 4E (Homo sapiens) (UniProt B2RXH2)
# Experiment: qHTS Assay for Inhibitors of Human Jumonji Domain Containing 2E (JMJD2E)
# Details: JMJD2E catalytic domain, FDH-coupled NADH fluorescence (FDH is formaldehyde dehydrogenase); series mostly up to 57.1 µM; activity change, negative = inhibition: at the top concentration
# Note: nearly all actives have a fitted effect of over 50% in size.
# Potency is the fitted concentration of half-maximal effect.
# 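Throughout, for activity change, negative = inhibition: 0% = wells with enzyme and -100% = buffer wells without enzyme.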
# Sequence of Lysine-specific demethylase 4E (Homo sapiens) (B2RXH2 1-337 limits assumed): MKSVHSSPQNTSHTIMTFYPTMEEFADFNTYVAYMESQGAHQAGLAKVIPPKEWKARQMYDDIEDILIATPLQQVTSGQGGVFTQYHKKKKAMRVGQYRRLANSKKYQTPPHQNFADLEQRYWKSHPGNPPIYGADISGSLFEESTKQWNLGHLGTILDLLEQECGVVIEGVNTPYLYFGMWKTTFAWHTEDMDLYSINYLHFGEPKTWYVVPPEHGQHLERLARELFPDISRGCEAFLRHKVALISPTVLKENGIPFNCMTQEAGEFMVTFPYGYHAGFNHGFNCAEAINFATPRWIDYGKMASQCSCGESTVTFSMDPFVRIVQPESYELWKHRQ
Compound,"activity change, negative = inhibition",Potency
Cc1ccc(C(=O)NCCNC(=O)c2ccccc2)cc1,-3.49%,
O=C(NC(=S)Nc1ccc(S(=O)(=O)N2CCOCC2)cc1)c1ccccc1[N+](=O)[O-],-2.52%,
Cc1ccnc(NC(=O)CCC(=O)N(CC(=O)NCCc2ccccc2)Cc2cccs2)c1,4.44%,
O=C1CCC(=O)N(O)CCCCCNC(=O)CCC(=O)N(O)CCCCCNC(=O)CCC(=O)N(O)CCCCCN1,,7.94 µM (active)
O=C(CNc1ccc(F)cc1F)NC(=O)NCc1ccco1,-10.3%,
Oc1ccc(N2CCN(C(=S)NCc3ccccc3)CC2)cc1,-10.7%,
CCn1c2ccccc2c2cc(NC(=O)Nc3ccc([N+](=O)[O-])cc3C)ccc21,-7.5%,
NC(=O)c1ccc(N2CCOCC2)nc1,1.96%,
COc1ccc(N2CCN(Cc3nnc(-c4ccccc4)o3)CC2)cc1,3.96%,
O=C(O)c1ccc(NC(=O)c2cn(-c3ccccc3)nc2-c2ccc(Cl)cc2)cc1,-3.12%,
O=C(COC(=O)c1ccc2c(c1)OCCO2)NCc1ccccc1,4.35%,
O=c1[nH]c2cccnc2n1-c1ccc([N+](=O)[O-])cc1,-0.719%,
COc1ccc(N2C(=O)CC(Sc3n[nH]c(-c4ccc(C)cc4)n3)C2=O)cc1 (stereo not given),-11.9%,
Oc1cccc(C2c3[nH]c4ccccc4c3CCN2Cc2cnn(-c3ccccc3)c2)c1 (stereo not given),-19%,
COc1ccc(CNC(=O)CCC(=O)Nc2nnc(C(C)C)s2)cc1,-15.9%,
O=C(COc1ccc([N+](=O)[O-])cc1Cl)Nn1cnnc1,-3.14%,
CC(C)N1CCC(=NNc2ccc([N+](=O)[O-])cc2S(=O)(=O)N2CCOCC2)CC1,-24.1%,
COC(=O)c1c(C)oc(C)c1S(=O)(=O)NCc1ccc(Cl)cc1,1.03%,
C#CCNc1ccc(C(=O)OCC)cc1,-3.79%,
Cc1cc(C)cc(C(=O)NC2C(=O)N3C(C(=O)O)=C(CSc4nnc(C)s4)CSC23)c1 (stereo not given),-12.1%,
O=[N+]([O-])c1ccccc1NCc1ccc(Cl)cc1,-2.51%,
Cc1cc(-c2nnc(CCC(=O)NC(c3ccccc3)c3ccccc3)o2)no1,-3.52%,
CCOC(=O)c1c(C)oc(C)c(C(=O)OCC)c1=O,5.03%,
COc1ccc(N2CCN(Cc3ccc(Br)s3)CC2)cc1,,14.1 µM (active)

Compound,"activity change, negative = inhibition",Potency
c1ccc(C2c3[nH]c4ccccc4c3CCN2Cc2cccn2-c2cccnc2)nc1 (stereo not given),,14.1 µM (active)
CC(C)(C)c1cc(C(=O)N/N=C/c2ccc([N+](=O)[O-])s2)n[nH]1,0.226%,
CC(C)C1N=C2c3ccccc3N=C(SCC(=O)c3ccc(O)c(O)c3)N2C1=O (stereo not given),,25.1 µM (active)
O=C(NCCOCc1ccc(Cl)cc1)c1ncn[nH]1,3.54%,
Cc1ccc2cc(/C=N/NC(=O)[C@@H]3CCCN3)c(Cl)nc2c1,-2.24%,
CCC1C(C#N)=C(SC)NC2=C1C(=O)CC(C)(C)C2 (stereo not given),-6.81%,
O=C(NCc1ccccc1)c1ccc(S(=O)(=O)Nc2cccc(C(F)(F)F)c2)cc1,0.951%,
Nc1nc(Nc2ccccc2)nc(NCCO)c1[N+](=O)[O-],0.417%,
CN1CCN(Cc2c(O)ccc3c2oc(=O)c2ccccc23)CC1,-8.15%,
Cc1ccc(C(=O)NC(=S)Nc2ccccc2C)cc1,-6.18%,
O=C(NNS(=O)(=O)c1ccccc1)c1cnn(-c2ccc(Cl)cc2)c1C(F)(F)F,8.91%,
O=S(=O)(NCCc1csc(-c2ccccc2)n1)c1cccnc1,-8.14%,
c1ccc(CSc2nnc(-c3ccco3)c(-c3ccco3)n2)cc1,,7.94 µM (active)
CC(=O)c1ccc2c(c1)OCCOCCOc1ccc(C(C)=O)cc1OCCOCCO2,,inactive
C/C(=N\NC(=O)c1ccc(C)cc1)C1C(=O)c2ccccc2C1=O,,25.1 µM (active)
O=C(Nc1ccccc1)N1CCN(C2c3ccccc3-c3ccccc32)CC1,1.98%,
Oc1ccc(CNc2ccccc2O)cc1,,15.8 µM (active)
Cc1cc(=O)n2c3c(cccc13)CCC2,-18.6%,
Cc1ccc(NC(=S)NCCN2CCOCC2)cc1,-5.61%,
Oc1cc(O)c2c(c1)OC(c1ccc(O)c(O)c1)C(O)C2 (stereo not given),,11.2 µM (active)
COc1cccc([C@@H]2Oc3ccc(Br)cc3C(=O)[C@H]2OC(=O)NCc2ccc3c(c2)OCO3)c1,-24.1%,
CC(C)(C)NCC(O)COc1cccc2[nH]c(=O)[nH]c12 (stereo not given),,inactive
O=C(COC(=O)c1ccc(S(=O)(=O)Nc2ccccc2)cc1)NCC1CCCO1 (stereo not given),3.36%,
C[C@@H]1O[C@@H](OC[C@H]2O[C@@H](Oc3c(-c4cccc(O)c4O)oc4cc(O)cc(O)c4c3=O)[C@H](O)[C@@H](O)[C@@H]2O)[C@H](O)[C@H](O)[C@H]1O,,7.08 µM (active)

Compound,"activity change, negative = inhibition",Potency
Cc1ccc(C(=O)NCC(=O)OCC(=O)Nc2cccc(S(=O)(=O)N3CCCC3)c2)cc1C,2.45%,
CCOC(=O)CSc1nc(C)c(Oc2ccc(Cl)cc2Cl)c(=O)[nH]1,3.14%,
COc1ccc(N=C(C)c2sc3ccccc3c2O)cc1,-1.68%,
Nn1c(SCc2ccccc2)nnc1C1CCCCC1,-0.349%,
O=c1c(-c2ccccc2)cnc2n1CCS2,-0.466%,
Cc1ccc(C(=O)NC(=S)NCCN2CCOCC2)cc1,6.9%,
O=C1CCCC(O)=C1N=Nc1ccc(S(=O)(=O)N2CCOCC2)cc1,-24.2%,
COc1ccc(C2C(C#N)=C(N)Oc3cc(N)ccc32)cc1OC (stereo not given),,12.6 µM (active)
O=C(CCC(=O)Nc1ccccc1)N/N=C/c1ccccc1F,-1.17%,
CCCc1nc2ccccc2c(=O)n1/N=C/c1ccc(O)c(O)c1,,12.6 µM (active)
Cc1ccnc(-n2sc3ccccc3c2=O)n1,,12.6 µM (active)
CC(=O)N1CCC(N(C(=O)Nc2ccc(Cl)cc2)C(C)C)CC1,6.42%,
CNCC(O)c1ccc(O)c(O)c1 (stereo not given),,20 µM (active) and 14.1 µM (active)
O=C1C(c2ccccn2)=[N+]([O-])c2ccccc21,,12.6 µM (active)
Cc1ccc(NC(=O)c2ccn(C(=O)Nc3ccccc3)n2)c(C)c1,0.815%,
Cc1c(CCO)sc[n+]1CC(=O)OC12CC3CC(CC(C3)C1)C2,2.74%,
CCn1cc(C(=O)NCCCN2CCCCCC2)c(=O)c2cc(S(=O)(=O)N3CCc4ccccc4C3)ccc21,,25.1 µM (active)
CC1(OC(=O)CCc2ccccc2)C(=O)C=C2C=C(c3ccc(C#N)cc3)N(CCc3ccccn3)C=C2C1=O (stereo not given),-1.14% [at 11.4 µM],
CN(C)C(=O)c1nc2ccc(Cl)cn2c1CNCc1cccc(OC(F)(F)F)c1,-3.13%,
CCN(CC)CCNC(=O)c1sc2ncn(CC(=O)Nc3ccc(C)c(Cl)c3)c(=O)c2c1C,-11.2%,
CSc1nnnn1-c1c(C)cc(C)cc1C,-5.36%,
O=C1/C(=C/c2cccs2)SC(=S)N1C1CCS(=O)(=O)C1 (stereo not given),1.93%,
